Bioassay records as filed in PubChem.
Sampled rows, rich in hits. Any-hit rate of the full collection: about 32%.
PostGolgi ctrl = growth inhibition of yeast control strain, primary screen, counter-screen for post-Golgi transport modulator project | hit rate 5% among 98,000 | efflux-deficient yeast background strain, growth absorbance A615, 16 h | inhibition, % at 10 µM
PostGolgi yeast = phenotypic screen on post-Golgi transport, primary screen | post-Golgi transport phenotypic cell assay | inhibition, % at 10 µM | hit rate 0.9% among 98,000 | AID 739, 2007;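 also: yeast cells grown in 1536-well plates; yeast grown about 18 h at 30C before absorbance read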
CYP2C19 activ = human CYP2C19 activators, primary screen, biochemical, luminescence; Cytochrome P450 2C19 (Homo sapiens), P33261; 96,000 tested, under 10 active; activation factor at 5 µM; recombinant CYP2C19, luciferin-H EGE luminescence; stronger effect = higher value; 0 = fully inhibited enzyme, 1 = untreated enzyme;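 active = activation factor of at least 2 at 5 µM in the primary screen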;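 also: 0 = wells with 2.5 mM tranylcypromine and 1 = vehicle-only wells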
CYP2C19 inhib = blockers of cytochrome P450 2C19 activity – biochemical, luminescence, ADME assay, primary screen | AID 778, 2007 | P33261 | inhibition, % at 5 µM | CYP2C19 Supersomes, luciferin-H EGE luminescence, 30 min | hit rate 21% among 96,000;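 active = CYP2C19 inhibition above a set limit at 5 µM in the primary screen, cut at about 50% in these data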;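 also: plate controls were negative control wells for no effect and 2.5 mM tranylcypromine positive control for full effect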
CYP2C9 inhib = blockers of cytochrome P450 2C9 activity – biochemical, luminescence, ADME assay, primary screen; CYP2C9 Supersomes, luciferin-H conversion; hit rate 20% among 96,000; P11712; inhibition, % at 5 µM;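 active = blocking of liver enzyme CYP2C9 beyond about 50% at 5 µM, limit read from the data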
Target sequence (P11712 whole entry, looked up): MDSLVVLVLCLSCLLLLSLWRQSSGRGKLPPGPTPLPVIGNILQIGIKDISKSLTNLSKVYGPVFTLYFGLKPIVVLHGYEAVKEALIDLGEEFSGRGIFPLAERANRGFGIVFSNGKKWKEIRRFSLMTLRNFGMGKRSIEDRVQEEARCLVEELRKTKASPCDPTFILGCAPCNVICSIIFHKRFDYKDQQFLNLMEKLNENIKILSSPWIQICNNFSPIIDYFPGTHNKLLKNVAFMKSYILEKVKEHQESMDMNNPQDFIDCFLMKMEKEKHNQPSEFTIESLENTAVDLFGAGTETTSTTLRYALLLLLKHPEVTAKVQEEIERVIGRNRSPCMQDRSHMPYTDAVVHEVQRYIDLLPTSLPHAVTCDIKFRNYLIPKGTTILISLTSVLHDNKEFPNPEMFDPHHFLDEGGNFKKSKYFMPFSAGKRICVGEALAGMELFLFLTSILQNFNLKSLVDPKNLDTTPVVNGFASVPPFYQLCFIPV
CYP2C9 activ = human CYP2C9 activators, primary screen, biochemical, luminescence; hit rate 1.4% among 96,000; recombinant CYP2C9, luciferin-H conversion; stronger effect = higher value; factor 1 = untreated enzyme, 0 = blocked; activation factor at 5 µM; Cytochrome P450 2C9 (Homo sapiens), P11712;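 active = activation factor of 2 or more for CYP2C9 at a 5 µM dose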;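 also: 0 = sulfaphenazole-blocked wells and 1 = vehicle-only wells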
Active calls of the source: *; · = not tested or not shown. Rule as the data show it, unless noted: active = inhibition above about 30%; inactive = the rest.

SMILES	PostGolgi ctrl	PostGolgi yeast	CYP2C19 activ	CYP2C19 inhib	CYP2C9 inhib	CYP2C9 activ
CC1CCN(C(=O)CN2C(=O)C(=O)c3ccccc32)CC1	14	-4	1.1	-9	-21	1.2
Cc1ccc(SCC(=O)N2CCOCC2)cc1	8	-2	·	·	·	·
COc1ccccc1CCC(=O)Nc1nc2ccccc2[nH]1	30	3	0.4	62*	1	1
Cn1c(SCC(=O)NC2CCCC2)nc2cccnc21	-2	10	0.6	38	-6	1.1
COc1cc(Br)c(C(C)NC(=O)c2cccc(Br)c2)cc1OC (stereo unspecified)	1	-4	0.4	62*	66*	0.3
COc1ccc(/C=N/c2oc(-c3ccccc3)cc2C#N)cc1	8	5	0.9	12	24	0.8
CCOc1ccc(CCNC(=O)CCc2nc(-c3ccc(OC)cc3)no2)cc1OCC	0	-9	0.8	19	47	0.5
NC(=O)N1CC(O)CC1C(=O)Nc1ccc(Cl)c(Cl)c1 (stereo unspecified)	-5	7	·	·	·	·
COc1ccc(/C=C2\N=C(SC)N(C)C2=O)cc1	13	-4	0.5	52*	39	0.6
c1ccc2c(c1)NC1(CCCCCC1)n1c-2nc2ccccc21	10	2	0.8	23	51*	0.5
O=C(Nc1ccccc1)c1cc(-n2cnnc2)ccc1Cl	-7	-18	1	0	12	0.9
O=S(=O)(c1ccc(Cl)cc1)c1ccccn1	6	4	0.8	17	-108	2.1*
OCc1ccccc1N=c1ssnc1Cl	-6	-4	1	-2	5	1
Cc1cc(NC(=O)c2cc(C(C)C)on2)nn1Cc1ccc(Cl)cc1	21	-11	0.3	65*	40	0.6
CCOC(=O)N1CCN(C(=O)CSc2ccccc2)CC1	0	6	0.6	44	11	0.9
CC(=O)c1c(C)nc2nonc2c1N	-6	-28	1	-5	-9	1.1
CCOC(=O)c1[nH]c(CSc2nnc(-c3ccc(OC)cc3)o2)c(C(=O)OCC)c1C	7	-8	0.3	73*	85*	0.2
CCOC(=O)c1c(C)sc2c1N(C(=O)CN(CC)CC)c1cc(Cl)ccc1S2	5	0	0.3	70*	70*	0.3
O=C1COc2cccnc2N1	38*	-1	1	-5	-2	1
Clc1ccc(Cn2cc(/C=N/n3cnnc3)c3ccccc32)c(Cl)c1	32*	-1	0.6	43	45	0.6
O=C(O)c1cc2n(n1)C(C(F)(F)F)CC(c1ccco1)N2 (stereo unspecified)	2	-1	0.9	5	62*	0.4
CC(=O)c1ccc(NC(=O)C2CCCN2S(=O)(=O)c2cccc3cccnc23)cc1 (stereo unspecified)	31*	5	0.6	41	14	0.9
O=C1C(Cl)=C(N2CCOCC2)C(=O)N1c1ccccc1Cl	13	-5	0.1	94*	9	0.9
CN(CCOc1ccc(Cl)cc1)c1ccc(S(=O)(=O)N2CCCCC2)cn1	15	-1	0.6	38	-31	1.3
CCOC(=O)C1C(=O)C=C(c2ccc(Br)cc2)CC1c1ccco1 (stereo unspecified)	20	-7	0.7	25	28	0.7
SMILES	PostGolgi ctrl	PostGolgi yeast	CYP2C19 activ	CYP2C19 inhib	CYP2C9 inhib	CYP2C9 activ
Cn1c(/C=N/n2cnnc2)nc2ccccc21	10	-7	1	1	-16	1.2
NC(=O)c1c(NC(=O)CSc2nc3c(c(C(F)(F)F)n2)CCc2ccccc2-3)sc2c1CCCC2	-1	-3	0.8	15	41	0.6
COc1ccc(OC)c(NC(=O)C2CCN(S(C)(=O)=O)CC2)c1	9	3	1	-2	-23	1.2
O=C1CN=C(Nc2ccccc2Cl)N1c1ccccc1	1	1	0.9	5	-18	1.2
CCN(CCNC(=O)CC1Oc2ccccc2NC1=O)c1ccccc1 (stereo unspecified)	10	0	0.4	61*	-62	1.6
Cc1ccc2c(c1)N(CC(=O)OC(CC(C)C)C(=O)NC1CCCC1)C(=O)CO2 (stereo unspecified)	1	-11	0.3	69*	63*	0.4
c1ccc(Cc2nnc(N3CCOCC3)c3ccccc23)cc1	45*	1	0.6	42	34	0.7
CCC(=O)Nc1sc2c(c1C#N)CCCCC2	9	-3	0.8	24	3	1
CCc1c(O)nc(SCC(=O)Nc2ccccc2C)[nH]c1=O	2	2	1.2	-19	1	1
CC(=O)/C(C(=N)N1CCN(c2cccc(Cl)c2)CC1)=C(\C)O	4	3	1	-1	-92	1.9
COc1ccc(OC)c(NC(=O)CNC(=O)c2cccs2)c1	-13	-6	0.5	54*	19	0.8
CCC(C)NS(=O)(=O)c1ccc(OCC(=O)NCC2CCCO2)cc1 (stereo unspecified)	3	3	0.8	16	11	0.9
COc1ccc(-n2c(Cc3cccn3C)nnc2SCC(=O)Nc2ccc(C)c(Cl)c2)cc1	30	1	0.9	12	27	0.7
S=C(NC1CCCCC1)c1ccc2c(c1)OCO2	19	-2	0.2	83*	-2	1
Cc1ccc(-n2cc(C(C)(C)C)[nH]c2=S)cc1	8	1	0.4	60*	-36	1.4
COc1ccc2c(c1)c(C(O)CN1CCC(Cc3ccccc3)CC1)c(C)n2C (stereo unspecified)	7	-3	1	0	1	1
CCCCNC(=O)c1onc(CSc2cccc3ccccc23)c1C(=O)O	17	-6	0.4	58*	97*	0
COc1ccc(N2CCN(c3nc(NCCc4ccc(OC)c(OC)c4)nc(OC)n3)CC2)cc1	20	5	0.2	82*	83*	0.2
COC(=O)c1oc2ccc(Cl)cc2c1N	3	4	0.7	34	13	0.9
